Assay results from publication PMC5913336, “True equilibrium measurement of transcription factor-DNA binding affinities using automated polarization microscopy”.

molecular target: Oc (Drosophila melanogaster, UniProt P22810 52-141); experiment: FP; 33 mM phosphate pH 7.0, 90 mM NaCl, 0.01% Tween 20, 0.1 mM DTT, 0.5% agarose; room temperature; conditions: tags: N-GST (pGEX-6P-1, kept); dsDNA, one strand shown
Sequence (P22810 52-141): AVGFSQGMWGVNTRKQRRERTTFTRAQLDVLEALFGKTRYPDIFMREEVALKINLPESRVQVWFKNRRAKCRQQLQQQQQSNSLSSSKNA

Row | Sequence | binding signal | Kd
1 | AGATAATCCCCT | 183 Kd / Kd of best base at the position | –
2 | CGTTAATCCCCT | 2.09 Kd / Kd of best base at the position | –
3 | AGTTAAACCCCT | 93.6 Kd / Kd of best base at the position | –
4 | AGTTAATTCCCT | 123 Kd / Kd of best base at the position | –
5 | AGTTAATACCCT | 251 Kd / Kd of best base at the position | –
6 | AGTTAATCCCCA | 1.11 Kd / Kd of best base at the position | –
7 | AGTTAATCCGCT | 1.09 Kd / Kd of best base at the position | –
8 | AGTTTATCCCCT | 1.7 Kd / Kd of best base at the position | –
9 | AGTTGATCCCCT | 15.1 Kd / Kd of best base at the position | –
10 | AGTTAATCCCAT | 1.11 Kd / Kd of best base at the position | –
11 | TGTTAATCCCCT | 3.64 Kd / Kd of best base at the position | –
12 | AGCTAATCCCCT | 2.31 Kd / Kd of best base at the position | –
13 | AGTTAATCTCCT | 3.07 Kd / Kd of best base at the position | –
14 | AGTTAATCCCCC | 1.11 Kd / Kd of best base at the position | –
15 | AGGTAATCCCCT | 3.1 Kd / Kd of best base at the position | –
16 | AATTAATCCCCT | 2.08 Kd / Kd of best base at the position | –
17 | GGTTAATCCCCT | 1.35 Kd / Kd of best base at the position | –
18 | AGTTAATCCCTT | 1.11 Kd / Kd of best base at the position | –
19 | AGTTAATCACCT | 7.07 Kd / Kd of best base at the position | –

Row | Sequence | binding signal | Kd
20 | AGTTAATCCTCT | 1.44 Kd / Kd of best base at the position | –
21 | AGTTCATCCCCT | 177 Kd / Kd of best base at the position | –
22 | AGTTAATCGCCT | 6.1 Kd / Kd of best base at the position | –
23 | AGTTAATCCCCG | 1.11 Kd / Kd of best base at the position | –
24 | AGTTAATCCCCT | – | ~3.8 nM
25 | AGTTAATGCCCT | 140 Kd / Kd of best base at the position | –
26 | AGTTATTCCCCT | 16.4 Kd / Kd of best base at the position | –
27 | AGTTAATCCCGT | 1.2 Kd / Kd of best base at the position | –
28 | AGTGAATCCCCT | 176 Kd / Kd of best base at the position | –
29 | AGTTAAGCCCCT | 18 Kd / Kd of best base at the position | –
30 | ATTTAATCCCCT | 2.15 Kd / Kd of best base at the position | –
31 | ACTTAATCCCCT | 1.03 Kd / Kd of best base at the position | –
32 | AGTTAGTCCCCT | 6.2 Kd / Kd of best base at the position | –
33 | AGTCAATCCCCT | 340 Kd / Kd of best base at the position | –
34 | AGTTACTCCCCT | 12 Kd / Kd of best base at the position | –
35 | AGTTAACCCCCT | 60 Kd / Kd of best base at the position | –
36 | AGTAAATCCCCT | 19.8 Kd / Kd of best base at the position | –
37 | AGTTAATCCACT | 1.54 Kd / Kd of best base at the position | –
